Assay results taken from PubChem BioAssay (Tox21).
Results filed as inconclusive are left out. The source made the active and inactive calls. Unless noted, the call rests on the fitted dose curve; in most records, active means well fitted curve in the direction sought with a large enough effect in the repeat runs; inconclusive means weak or mixed curves; inactive means no such curve, though single readings can be large; an effect the other way counts as inactive or inconclusive.

Columns and labels:
[1] = qHTS assay to identify small molecule HDAC inhibitors (AID 1259364);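 further: wild-type HCT-116 cells with endogenous class I/II HDAC activity; top concentration of the series differs between compounds; nearly all actives have a fitted effect of over 45% in size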
Summary of the method: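 Read-out: luminescence of HDAC-Glo I/II reagent, 30 min RT, reflecting class I/II deacetylase activity in whole HCT-116 cells pre-exposed 2 h to DMSO-dissolved compounds.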

[2] = qHTS assay to identify small molecule HDAC inhibitors - cell viability counter screen (AID 1259365); further: series mostly up to about 92 µM; nearly all actives have a fitted effect of over 50% in size
Summary of the method: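 HCT-116 wild-type, overnight attachment; 2hr drug exposure, 37C; CellTiter-Glo luminescent ATP readout after 30min RT.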

[3] = qHTS assay to identify small molecule agonists of the sonic hedgehog signaling (Shh) pathway - cell viability counter screen (AID 1259366); further: nearly all actives have a fitted effect of over 50% in size
Summary of the method: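 Compounds in DMSO were pin-transferred onto 3T3 Gli1-Luc cells that had settled 4hr; plates then stood 24hr at 37C and 5% CO2. One hour before the end, CellTiter-Fluor was added and fluorescence recorded.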

[4] = qHTS assay to identify small molecule agonists of the sonic hedgehog signaling (Shh) pathway (AID 1259368; calls by dose curve;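 further: NIH/3T3-derived 3T3Gli1-Luc cells carrying a stable Gli1-driven firefly luciferase reporter; series mostly up to about 92 µM; nearly all actives have a fitted effect of over 15% in size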)
Summary of the method: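 A Gli1 transcriptional response element controlled firefly luciferase in 3T3Gli1-Luc cells. Compounds and a positive control were added 4 hr after plating, and cells were incubated a further 24 hr at 37 C before luminescence detection.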

[5] = qHTS assay to identify small molecule antagonists of the sonic hedgehog signaling (Shh) pathway (AID 1259369; calls by dose curve; further: nearly all actives have a fitted effect of over 45% in size)
Summary of the method: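 For antagonist detection, the reporter line received test compounds together with conditioned medium, incubated 24hr at 37 C, 5% CO2, then luminescence was recorded following 30min room-temperature luciferase reagent incubation.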

[6] = target: Estrogen receptor beta (Homo sapiens) (UniProt Q92731); test: qHTS assay to identify small molecule antagonists of the estrogen receptor beta (ER-beta) signaling pathway (AID 1259378; active means well fitted inhibition curve with a large enough effect in the signal ratio in the repeat runs, not every such curve was filed as active; the % refers to the signal ratio)
Sequence of Estrogen receptor beta (Homo sapiens) (Q92731 whole entry, looked up): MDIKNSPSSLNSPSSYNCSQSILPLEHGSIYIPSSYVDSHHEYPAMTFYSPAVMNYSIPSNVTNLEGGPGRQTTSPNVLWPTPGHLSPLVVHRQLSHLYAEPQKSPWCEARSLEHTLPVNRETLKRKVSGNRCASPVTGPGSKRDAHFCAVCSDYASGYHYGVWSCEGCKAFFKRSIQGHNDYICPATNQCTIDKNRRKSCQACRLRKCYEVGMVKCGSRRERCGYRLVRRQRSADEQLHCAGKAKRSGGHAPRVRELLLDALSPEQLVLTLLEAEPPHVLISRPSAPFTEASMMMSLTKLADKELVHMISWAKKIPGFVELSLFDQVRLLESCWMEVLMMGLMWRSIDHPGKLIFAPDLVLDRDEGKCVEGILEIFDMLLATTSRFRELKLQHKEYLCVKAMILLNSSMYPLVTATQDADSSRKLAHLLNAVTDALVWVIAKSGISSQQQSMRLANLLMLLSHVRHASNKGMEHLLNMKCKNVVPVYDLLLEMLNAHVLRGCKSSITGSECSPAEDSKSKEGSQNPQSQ
Summary of the method: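 ER-beta-UAS-bla HEK293T (GripTite) cells in 2% charcoal-stripped FBS medium were preincubated 6 hr at 37C, dosed with compound, then stimulated with 1 nM E2 (final) for 16 hr; beta-lactamase reporter read by B/G FRET fluorescence after 2 hr substrate loading.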

[7] = qHTS assay to identify small molecule agonists of the androgen receptor (AR) signaling pathway in the presence of an antagonist - cell viability counter screen (AID 1259379);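 further: MDA-kb2 human breast cancer cells carrying an MMTV luciferase reporter; series mostly up to about 92 µM; nearly all actives have a fitted effect of over 25% in size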
Summary of the method: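 Seed MDA-kb2 at 3,000 cells/well; incubate 5 hr, 37C, 0% CO2. Add nilutamide to 3.0uM final, then pin compounds at 15 concentrations. Incubate 16 hr. Add CellTiter-Fluor at 15 hr, read fluorescence after 1 hr.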

[8] = qHTS assay to identify small molecule agonists of the estrogen receptor beta (ER-beta) signaling pathway - cell viability counter screen (AID 1259380); further: nearly all actives have a fitted effect of over 30% in size
Summary of the method: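 CellTiter-Glo read, 30 min RT, same wells as bla assay; cells ER-beta-UAS-bla HEK293T; 16 hr compound, 37C; medium 2% charcoal-stripped FBS.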

[9] = target: Estrogen receptor beta (Homo sapiens) (UniProt Q92731); test: qHTS assay to identify small molecule agonists of the estrogen receptor beta (ER-beta) signaling pathway (AID 1259377; active means well fitted activation curve with a large enough effect in the signal ratio in the repeat runs, not every such curve was filed as active; the % refers to the signal ratio)
Summary of the method: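 qHTS in ER-beta-UAS-bla HEK293T cells: 6 hr settling, then 16 hr compound at 37C, then LiveBLAzer substrate 2 h at RT before fluorescence reading.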

[10] = qHTS assay to identify small molecule antagonists of the sonic hedgehog signaling (Shh) pathway - cell viability counter screen (AID 1259367); further: nearly all actives have a fitted effect of over 55% in size
Summary of the method: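 After a 4 hr settling period, 3T3 Gli1-Luc cells were treated with DMSO-dissolved chemicals and conditioned medium, kept 24 hr at 37C in 5% CO2, and assayed for viability by CellTiter-Fluor fluorescence following 1 hr reagent incubation.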
On the % scale 0 is the no-effect control and ±100 the full control effect.

CC(C)Cn1cnc2c1c(=O)n(C)c(=O)n2C
inactive: Potency [1] | outcome [2] | outcome [3] | outcome [4] | Potency [5] | Potency [6] | outcome [7]

CC(CO)(CO)CO
inactive: Potency [1] | outcome [2] | outcome [3] | outcome [4] | Potency [5] | Potency [6] | outcome [7] | outcome [8]

COc1nc(N)nc2nc[nH]c12
inactive: Potency [1] | outcome [2] | outcome [3] | outcome [4] | Potency [5] | Potency [9] | Potency [6] | outcome [8]

COc1cc(/C=C/C(N)=O)cc(OC)c1OC
inactive: Potency [1] | outcome [2] | outcome [4] | Potency [5] | Potency [9] | Potency [6] | outcome [8]

CC(C)[C@H]1CC[C@H](C)C[C@@H]1O
inactive: Potency [1] | outcome [2] | outcome [10] | outcome [4] | Potency [9] | Potency [6] | outcome [8]

CCCCCCCCCOC(=O)CCCCC(=O)OCCCCCCC
inactive: Potency [1] | outcome [2] | outcome [10] | outcome [4] | Potency [5] | outcome [7] | outcome [8]

CC(C)Nc1ccccc1
inactive: Potency [1] | outcome [2] | outcome [10] | outcome [4] | Potency [5] | Potency [9] | Potency [6] | outcome [7] | outcome [8]

Cc1cccc(Cl)c1
inactive: Potency [1] | outcome [3] | outcome [10] | outcome [4] | Potency [5] | Potency [9] | Potency [6] | outcome [7] | outcome [8]

CC(C)NCC(O)c1ccc2ccccc2c1 (stereo not given)
inactive: Potency [1] | outcome [3] | outcome [10] | outcome [4] | Potency [5] | Potency [9] | Potency [6] | outcome [7] | outcome [8]

CCC(C)C(C)=O (stereo not given)
inactive: Potency [1] | outcome [2] | outcome [10] | outcome [4] | Potency [9] | Potency [6] | outcome [7] | outcome [8]

CCCCCCCCCCCCCCCCCC#N
inactive: Potency [1] | outcome [2] | outcome [10] | outcome [4] | Potency [6] | outcome [7] | outcome [8]

CCOC(CN1CCN(CC(C)C(=O)c2ccccc2)CC1)c1ccccc1 (stereo not given)
inactive: activity change, negative = inhibition [1] 1.54% [at 19 µM] | activity change, negative = cytotoxicity [2] -3.08% [at 19 µM] | viability change, negative = cytotoxic [10] -0.0061% [at 19 µM] | activity change [4] 0.16% [at 18.9 µM] | activity change, negative = inhibition [5] -3.93% [at 19 µM] | activity change, negative = cytotoxicity [7] -6.08% [at 19 µM] | activity change, negative = cytotoxicity [8] -10.4% [at 19 µM]

CCOc1cccc(N)c1
inactive: Potency [1] | outcome [3] | outcome [10] | outcome [4] | Potency [5] | Potency [9] | Potency [6] | outcome [7] | outcome [8]

COC(=O)/C=C\C(=O)O
inactive: Potency [1] | outcome [2] | outcome [10] | outcome [4] | Potency [5] | Potency [9] | Potency [6] | outcome [7] | outcome [8]

CC(C)COC(=O)c1ccccc1
inactive: Potency [1] | outcome [2] | outcome [10] | outcome [4] | Potency [5] | outcome [7] | outcome [8]

O=C(O)c1cc2ccccc2nc1C(=O)O
inactive: Potency [1] | outcome [2] | outcome [10] | outcome [4] | Potency [5] | Potency [9] | Potency [6] | outcome [7] | outcome [8]

CCCC(=O)OCCC(C)CCC=C(C)C (stereo not given)
inactive: Potency [1] | outcome [2] | outcome [4] | Potency [9] | Potency [6] | outcome [8]

COc1ccc(CCO)cc1
inactive: Potency [1] | outcome [2] | outcome [10] | outcome [4] | Potency [5] | Potency [9] | Potency [6] | outcome [7]

CC(=O)OCC(=O)Nc1cc(C#N)cc(NC(=O)COC(C)=O)c1Cl
inactive: Potency [1] | outcome [2] | outcome [4] | Potency [5] | Potency [6] | outcome [7] | outcome [8]

CC1=C(C(=O)O)N2C(=O)[C@@H](NC(=O)[C@H](N)C3=CCC=CC3)[C@H]2SC1
inactive: Potency [1] | outcome [2] | outcome [4] | Potency [5] | Potency [9] | outcome [7] | outcome [8]

CC(C)=CCC/C(C)=C/COC=O
inactive: Potency [1] | outcome [2] | outcome [10] | outcome [4] | Potency [9] | Potency [6] | outcome [8]

C/C(=C1\CCOC(=O)S1)N(C=O)Cc1cnc(C)nc1N
inactive: Potency [1] | outcome [3] | outcome [10] | outcome [4] | Potency [5] | Potency [9] | Potency [6] | outcome [7] | outcome [8]

CC(C)(C)NC[C@H](O)COc1cccc2c1CCCC2=O
inactive: Potency [1] | outcome [2] | outcome [10] | outcome [4] | Potency [9] | Potency [6] | outcome [8]

O=C(O)CNC(=O)CNC(=O)CNC(=O)CSC(=O)c1ccccc1
inactive: Potency [1] | outcome [2] | outcome [4] | Potency [9] | Potency [6] | outcome [7] | outcome [8]
